The panel holds about 83,000 compounds, 20% with a hit somewhere; the sample as a whole holds those more often.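 96-well plates, one dose, 48 hours. Percent growth reported; active if below 10.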 Calls of active or inactive are those of the source.

The test system of the first assay is SNB-75 CNS. As to the kind of experiment: NCI-60 one-dose screen, 48 h (100 = growth as untreated, 0 = no growth, -100 = all killed). The conditions noted are these: 10 µM unless noted.
For the compound `COC(=O)CCCCCCCCC1(C)C=CC(C(C)O)=CC1` (configuration not stated), the growth was 106% (inactive).

With `COc1ccc(-c2nn(Cc3ccccc3)c3c2-c2oncc2CC3)cc1OC`, the growth is 105% (inactive).

As to `COc1ccc(CNC(=O)COc2ccc(/C=N/Nc3nc4ccccc4s3)cc2)cc1`, the growth is -2.77% (active).

The subject of another assay is SNB-19 CNS. The assay is described as above. The conditions noted are these: 10 µM unless noted.
In the case of `COc1ccc(NC(=O)c2sc3nc(C)c(C(O)c4ccc(OC)cc4)cc3c2N)cc1` (configuration not stated), the growth was 71.2% (inactive).

With `N#Cc1c(NC(=O)c2cccc(Br)c2)sc2c1CCCC2`, the growth is 81.1% (inactive).

For the compound `Clc1ccc(C2CC(c3cccc(Nc4ccncc4)c3)=NN2c2ccccc2)cc1` (configuration not stated), the growth is 79.7% (inactive).

For `O=C(OCc1nc2nc(Cl)nc(N3CCOCC3)c2[nH]1)n1ccnc1`, the growth was 62.9% (inactive).

For `CC(=O)O[C@]1(C(C)=O)CC[C@H]2[C@@H]3C=C(Cl)C4=CC(=O)CC[C@]4(C)[C@H]3CC[C@@]21C`, the growth was 98% (inactive).

With `CC(=O)c1c[nH]c2ccc(-c3ccnc(Nc4ccc(NC(=O)C5CCCC5)c(CN5CCOCC5)c4)n3)cc12`, the growth is -6.49% (active).

`O=C(N/N=C/c1cccnc1)c1ccccc1Nc1cccc(C(F)(F)F)c1`: the growth was 84.8% (inactive).

With `CN1CCN(CCCOc2ccc3ncnc(Nc4ccc(Oc5cccc(C(F)(F)F)c5)c(Cl)c4)c3c2)CC1`, the growth is 41.7% (inactive).

For `CN(C)Cc1c(-c2ccccc2)[nH]c2ccccc12`, the growth is 99% (inactive).

With `O=C(OC(OC(=O)c1cc(Cl)cc(Cl)c1)c1cccc2ccccc12)c1ccccc1` (configuration not stated), the growth is 100% (inactive).

Regarding `CCC(C)C(N)C(=O)NNc1n[nH]c(=S)n1N` (configuration not stated), the growth was 97.7% (inactive).

For the compound `CC[C@H](C)[C@@H]1NC(=O)[C@H](Cc2ccc(O)cc2)N(C)C(=O)[C@H](Cc2ccccc2)NC(=O)CN(C)C(=O)[C@@H]2CCCN2C(=O)[C@@H](Cc2ccccc2)N(C)C(=O)[C@H](CC(C)C)NC1=O`, the growth is -8.3% (active).

As to `C#CC(=O)Nc1cccc(Nc2nc3c(c(NCc4ccccc4)n2)CCCC3)c1`, the growth is -79.4% (active).

For `CCCCCOc1ccc(/C=N/Nc2cc(C)nc3ccc(Br)cc23)cc1`, the growth is 43.2% (inactive).

Turning to `COc1ccc(OC)c(/C=C/[C@H]2O[C@@H](C)[C@H](O)[C@@H]2O)c1`, the growth is 99.4% (inactive).

As to `COc1ccc(C(=O)c2cc(C)c(OC)c(C)c2)c(OC)c1O`, the growth was 22.2% (inactive).

For `C=C1C(=O)O[C@H]2[C@H]1CC/C(CNC(=O)/C=C/c1ccc(Br)cc1)=C\CC[C@@]1(C)O[C@@H]21`, the growth was 15.9% (inactive).

As for `O=C(c1ccccc1)N1N=C(c2ccc(-n3ccc(C(F)(F)F)n3)cc2)CC1c1ccc[nH]1` (configuration not stated), the growth is 92.7% (inactive).

`CS(=O)(=O)Nc1cc(-c2ccc3ncnc(Nc4ccc5[nH]ncc5c4)c3c2)cnc1Cl`: the growth was 68.7% (inactive).

In the case of `Nc1ncc(C#Cc2cncc(NC(=O)c3cccc(C(F)(F)F)c3)c2)c2cccnc12`, the growth is 94.9% (inactive).

Regarding `CCOC(=O)Oc1c(OC)cc(C(=O)O[C@@H]2C[C@@H]3CN4CCc5c([nH]c6cc(OC)ccc56)[C@H]4C[C@@H]3[C@H](C(=O)OC)[C@H]2OC)cc1OC`, the growth was 75.5% (inactive).

For the compound `O=C1Nc2ccccc2/C1=C\c1cccc(/C=C2/C(=O)Nc3ccccc32)n1`, the growth was -82.7% (active).

Turning to `NC(=O)CN1CCN(c2ccccc2Cl)CC1`, the growth was 118% (inactive).

Consider `CSc1nnc2c(=O)n(C)c(=O)n(C)c2n1`, for which the growth is 97.5% (inactive).

In the case of `NC(=O)c1cccc(-c2ccccc2N2CCCCC2)c1`, the growth was 93% (inactive).

`COc1cnccc1-c1nc2ccc3[nH]ncc3c2c2c1CCCC2`: the growth is 85.3% (inactive).

Consider `c1ccc(-c2nnc(Nc3ccc4c(c3)OCCO4)o2)c(NCc2ccncc2)c1`, for which the growth was 28.4% (inactive).

With `CNC(=O)Nc1ccc(-c2nc(N3CCOCC3)nc3c2cnn3C2CCOCC2)cc1`, the growth is 7.91% (active).

On to `O=C(N/N=C/c1ccc(O)c(O)c1)c1sc2ccccc2c1Cl`, for which the growth was 59.4% (inactive).

Consider `COc1cc(C2CC(c3cccc(Nc4ccncc4)c3)=NN2c2ccccc2)cc(OC)c1OC` (configuration not stated), for which the growth is 68.1% (inactive).

With `Nc1ccccc1NC(=O)c1ccc(CN2CCC/C(=C\c3cccc(Cl)c3)C2=O)cc1`, the growth was 24.3% (inactive).

Take `C[C@H]1[C@H](C)CC[C@]2(CO)CC[C@]3(C)C(=CC[C@@H]4[C@@]5(C)CCCNC(C)(C)[C@@H]5CC[C@]43C)[C@H]12`: the growth is -64.9% (active).

On to `O=c1[nH]nc(-c2ccc(Br)cc2)cc1Cc1ccc(O)cc1`, for which the growth is 81.2% (inactive).

`CC1(C)CC[C@]2(C(=O)NCC#CCN3CCOCC3)CC[C@]3(C)C(=CC[C@@H]4[C@@]5(C)Cc6c([nH]c7ccccc67)C(C)(C)[C@@H]5CC[C@]43C)[C@@H]2C1`: the growth was 93.1% (inactive).

For the origin of these results see PubChem BioAssay (NCI).
